# Columns and labels:
# [1] = molecular target: RAF proto-oncogene serine/threonine-protein kinase (Homo sapiens) (UniProt P04049); conditions: at 1 µM;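 note: values are the mean percent inhibition of CRAF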
# [2] = molecular target: T1, Interleukin-1 receptor-associated kinase 4 (Homo sapiens) (UniProt Q9NWZ3); conditions: at 0.1 µM
# T1 sequence (whole entry): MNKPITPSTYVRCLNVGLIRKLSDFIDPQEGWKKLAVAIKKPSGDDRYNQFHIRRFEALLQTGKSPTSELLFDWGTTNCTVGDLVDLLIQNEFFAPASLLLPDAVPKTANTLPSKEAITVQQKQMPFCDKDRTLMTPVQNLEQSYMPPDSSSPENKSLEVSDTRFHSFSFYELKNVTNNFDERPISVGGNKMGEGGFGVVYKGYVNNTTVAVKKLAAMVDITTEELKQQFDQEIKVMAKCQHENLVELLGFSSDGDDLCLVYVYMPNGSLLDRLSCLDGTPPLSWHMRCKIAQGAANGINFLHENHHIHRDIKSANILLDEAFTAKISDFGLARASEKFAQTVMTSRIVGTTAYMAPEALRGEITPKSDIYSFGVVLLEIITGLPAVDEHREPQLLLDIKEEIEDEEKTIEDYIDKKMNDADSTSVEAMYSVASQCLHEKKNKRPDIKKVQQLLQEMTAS
# [3] = molecular target: T1, Interleukin-1 receptor-associated kinase 4 (Homo sapiens); conditions: at 1 µM
# [4] = molecular target: Leucine-rich repeat serine/threonine-protein kinase 2 (Homo sapiens) (UniProt Q5S007); conditions: at 0.1 µM
# Sequence of Leucine-rich repeat serine/threonine-protein kinase 2 (Homo sapiens) (Q5S007 whole entry): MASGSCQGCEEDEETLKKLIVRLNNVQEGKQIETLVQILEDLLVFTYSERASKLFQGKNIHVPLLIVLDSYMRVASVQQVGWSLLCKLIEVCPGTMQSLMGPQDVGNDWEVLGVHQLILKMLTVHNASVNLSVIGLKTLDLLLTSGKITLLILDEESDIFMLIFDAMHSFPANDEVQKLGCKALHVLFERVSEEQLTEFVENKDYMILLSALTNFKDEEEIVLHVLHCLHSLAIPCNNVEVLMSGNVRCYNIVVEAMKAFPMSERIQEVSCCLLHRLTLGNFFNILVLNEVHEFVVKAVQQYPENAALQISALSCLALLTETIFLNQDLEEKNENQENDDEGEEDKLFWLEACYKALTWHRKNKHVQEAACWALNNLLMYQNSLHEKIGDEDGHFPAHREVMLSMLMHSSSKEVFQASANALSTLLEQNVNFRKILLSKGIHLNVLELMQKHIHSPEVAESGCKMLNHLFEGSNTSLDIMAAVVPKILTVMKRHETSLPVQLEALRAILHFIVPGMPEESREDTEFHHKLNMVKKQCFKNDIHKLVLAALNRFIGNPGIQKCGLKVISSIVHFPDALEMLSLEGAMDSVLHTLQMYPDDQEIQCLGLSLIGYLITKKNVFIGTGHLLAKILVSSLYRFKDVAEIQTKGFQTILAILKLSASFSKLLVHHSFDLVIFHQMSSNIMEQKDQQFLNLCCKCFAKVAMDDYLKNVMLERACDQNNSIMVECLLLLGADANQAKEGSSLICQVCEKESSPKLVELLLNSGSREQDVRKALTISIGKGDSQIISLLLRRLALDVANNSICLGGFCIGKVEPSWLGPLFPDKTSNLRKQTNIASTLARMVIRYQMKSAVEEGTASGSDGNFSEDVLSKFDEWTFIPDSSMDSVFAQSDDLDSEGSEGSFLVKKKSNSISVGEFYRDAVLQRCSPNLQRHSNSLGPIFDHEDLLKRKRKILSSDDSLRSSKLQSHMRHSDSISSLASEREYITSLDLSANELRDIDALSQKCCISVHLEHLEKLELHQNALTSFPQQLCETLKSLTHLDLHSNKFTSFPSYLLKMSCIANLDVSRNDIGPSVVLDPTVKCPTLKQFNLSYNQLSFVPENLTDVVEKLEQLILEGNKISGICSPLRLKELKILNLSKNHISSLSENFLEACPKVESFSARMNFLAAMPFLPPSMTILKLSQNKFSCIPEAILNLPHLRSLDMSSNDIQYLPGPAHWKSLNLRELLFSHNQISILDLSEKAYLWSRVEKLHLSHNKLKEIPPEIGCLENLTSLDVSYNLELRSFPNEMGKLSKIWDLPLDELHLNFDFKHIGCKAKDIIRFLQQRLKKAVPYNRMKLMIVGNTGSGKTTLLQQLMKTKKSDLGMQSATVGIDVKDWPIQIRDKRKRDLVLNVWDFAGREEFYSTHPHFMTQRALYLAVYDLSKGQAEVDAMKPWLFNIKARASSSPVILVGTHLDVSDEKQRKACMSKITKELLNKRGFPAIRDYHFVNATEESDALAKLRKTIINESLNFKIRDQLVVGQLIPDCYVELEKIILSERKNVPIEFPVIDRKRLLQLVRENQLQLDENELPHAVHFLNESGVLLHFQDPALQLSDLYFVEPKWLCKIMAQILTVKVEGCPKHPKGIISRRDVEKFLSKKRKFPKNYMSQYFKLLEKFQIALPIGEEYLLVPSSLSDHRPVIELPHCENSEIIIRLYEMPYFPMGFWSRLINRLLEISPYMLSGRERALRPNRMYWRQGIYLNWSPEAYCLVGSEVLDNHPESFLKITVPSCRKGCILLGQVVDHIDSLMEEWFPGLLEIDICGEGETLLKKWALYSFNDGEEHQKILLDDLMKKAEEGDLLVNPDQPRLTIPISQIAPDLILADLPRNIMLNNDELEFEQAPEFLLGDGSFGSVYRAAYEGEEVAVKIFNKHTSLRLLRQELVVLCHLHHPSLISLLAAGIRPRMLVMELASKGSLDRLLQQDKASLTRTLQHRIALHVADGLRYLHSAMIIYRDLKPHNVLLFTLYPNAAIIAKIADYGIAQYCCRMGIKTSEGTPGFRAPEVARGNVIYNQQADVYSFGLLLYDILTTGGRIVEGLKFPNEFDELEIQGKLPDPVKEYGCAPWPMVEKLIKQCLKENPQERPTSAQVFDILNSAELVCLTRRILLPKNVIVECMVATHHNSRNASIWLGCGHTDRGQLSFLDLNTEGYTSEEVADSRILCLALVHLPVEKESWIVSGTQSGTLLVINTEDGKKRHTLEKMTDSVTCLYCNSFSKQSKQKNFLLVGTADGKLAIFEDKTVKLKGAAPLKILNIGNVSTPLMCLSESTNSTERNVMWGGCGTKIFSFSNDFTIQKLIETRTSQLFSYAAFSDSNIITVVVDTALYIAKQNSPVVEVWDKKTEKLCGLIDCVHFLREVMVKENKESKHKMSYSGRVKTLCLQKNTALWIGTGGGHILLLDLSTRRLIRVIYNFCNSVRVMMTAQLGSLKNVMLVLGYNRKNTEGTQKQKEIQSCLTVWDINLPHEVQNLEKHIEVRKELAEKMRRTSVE
# [5] = molecular target: Leucine-rich repeat serine/threonine-protein kinase 2 (Homo sapiens) (UniProt Q5S007); conditions: at 1 µM
# [6] = system: Leucine-rich repeat serine/threonine-protein kinase 2 (Homo sapiens), Q5S007 [G2019S]; conditions: at 0.1 µM
# Sequence of Leucine-rich repeat serine/threonine-protein kinase 2 (Homo sapiens), Q5S007 [G2019S] (Q5S007 whole entry G2019S): as the sequence (Q5S007 whole entry) above, with G2019S counted along it
# [7] = system: Leucine-rich repeat serine/threonine-protein kinase 2 (Homo sapiens), Q5S007 [G2019S]; conditions: at 1 µM
# Sequence of RAF proto-oncogene serine/threonine-protein kinase (Homo sapiens) (P04049 whole entry): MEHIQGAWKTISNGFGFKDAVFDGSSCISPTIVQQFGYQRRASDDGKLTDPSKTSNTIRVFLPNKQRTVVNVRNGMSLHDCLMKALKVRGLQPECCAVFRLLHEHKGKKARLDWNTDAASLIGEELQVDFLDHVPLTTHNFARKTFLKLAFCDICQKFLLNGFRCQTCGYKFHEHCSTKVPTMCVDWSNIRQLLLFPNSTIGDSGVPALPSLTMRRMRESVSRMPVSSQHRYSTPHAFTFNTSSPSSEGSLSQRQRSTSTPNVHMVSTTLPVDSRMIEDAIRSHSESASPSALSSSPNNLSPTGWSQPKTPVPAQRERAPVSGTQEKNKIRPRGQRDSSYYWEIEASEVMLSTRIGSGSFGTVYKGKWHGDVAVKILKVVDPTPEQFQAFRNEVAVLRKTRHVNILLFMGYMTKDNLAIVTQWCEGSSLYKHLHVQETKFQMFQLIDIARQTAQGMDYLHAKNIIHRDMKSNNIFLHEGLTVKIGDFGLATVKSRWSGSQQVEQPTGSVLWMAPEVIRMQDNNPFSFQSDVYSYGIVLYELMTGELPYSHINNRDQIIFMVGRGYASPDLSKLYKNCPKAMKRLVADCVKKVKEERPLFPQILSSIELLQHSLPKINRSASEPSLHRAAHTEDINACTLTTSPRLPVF
SMILES,inhibition [1] [%],inhibition [2] [%],inhibition [3] [%],inhibition [4] [%],inhibition [5] [%],inhibition [6] [%],inhibition [7] [%]
NC(=O)c1sc(-n2cnc3cc(C(F)(F)F)ccc32)cc1OCc1ccccc1Br,5.05,0.4,1.13,3.39,6.23,3.66,6.47
Cc1cc(-c2ccco2)cc(C)c1/C=C/c1cncc(-c2nn[nH]n2)c1,-5.34,-0.17,-0.12,4.45,8.02,5.52,5.78
COc1cc2c(cc1Nc1nc(Nc3ccsc3C(N)=O)c3cc[nH]c3n1)N(C(=O)CN(C)C)CCC2,-4.6,-1.66,-1.26,80.8,86.2,63,61.2
CCn1c(-c2nonc2N)nc2c(C#CC(C)(C)O)ncc(OCC3CCNCC3)c21,1.08,-1.36,1.24,-2.92,5,1.31,16.7
NS(=O)(=O)c1ccc(N/C=C2\C(=O)Nc3ccc4ncsc4c32)cc1,0.21,1.82,2.58,17.8,58.6,29.4,58.9
Fc1ccc(-c2ncn(C3CCNCC3)c2-c2ccnc(Oc3ccccc3)n2)cc1,1.07,0.54,0.35,-5.14,-7.49,-2.28,-0.98
CCn1c(-c2nonc2N)nc2c(C#CCN)ncc(OCCCN)c21,1.98,1.9,-2,3.78,5.71,4.23,12.1
CCn1c(-c2nonc2N)nc2c(C#CC(C)(C)O)ncc(OC[C@@H]3CCCN3)c21,0.33,0.18,0.53,0.96,7.88,2.98,12.5
COc1cc(C=NNc2ncnc3c2cnn3Cc2ccccc2)ccc1O,8.55,1.48,-1.52,-2.34,3.59,1.06,10.1
NS(=O)(=O)c1ccc(-c2ccc3c(NC(=O)C4CC4)n[nH]c3c2)cc1,9.01,-1.93,1.48,2.77,2.56,3.47,7.51
Nc1nonc1-c1nc2cnccc2n1C1CCCCC1,13.7,2.08,-1.3,4.67,20,9.49,45.5
COc1cccc(COc2cc(-n3cnc4ccccc43)sc2C(N)=O)c1,0.06,-1.12,-1.16,2.35,14.6,5.15,31.2
COc1cccc(-n2ncc3c(N/N=C/c4ccncc4)ncnc32)c1,3.93,2.61,4.07,4.32,16.6,7.97,37.4
CCn1c(-c2nonc2N)nc2c(C#CC(C)(C)O)nc(O[C@@H](CN)c3ccccc3)cc21,-0.12,2.57,-0.97,1.02,12.4,5.6,35.9

# Reference: ChEMBL document CHEMBL1961873, “Compounds: GSK PKIS; Assays: Nanosyn kinase panel” (2012)
